In all, about 420,000 compounds went through this assay and about 64,000 (15%) were called active. About 27% were inconclusive and are not listed. Calls follow the shape of the dose curve; as a rule, active = well fitted inhibition curve with a large enough effect; inconclusive = small, poorly fitted or top-dose-only effect; inactive = flat fitted curve, though single readings scatter. A selection follows. Where a call stands in place of a potency, no number is given.
Potency is read from the fitted curve at half-maximal effect.

This test can be described thus: qHTS for Inhibitors of human tyrosyl-DNA phosphodiesterase 1 (TDP1): qHTS in cells in absence of CPT. Also: nearly all actives have a fitted effect of over 55% in size. As to conditions: DT40 Tdp1-/- hTDP1 cells, no CPT, ATP luminescence, 48 h; activity change, negative = growth inhibition: at 46.2 µM (top of the series). The essentials: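 No-CPT arm: Tdp1-/-;hTDP1 DT40 cells (400/well) plus compounds, incubated ≥48 hr at 37 °C. Readout CellTiter-Glo luminescence.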
In general terms: In qHTS, concentration-response curves come from the screen itself.
For `C=CCn1c(CNS(=O)(=O)c2ccc(Br)cc2)nnc1SC`, the Potency entry is “inactive”. Under `COc1cccc(N2C(=O)CC(N3CCN(S(=O)(=O)c4ccccc4)CC3)C2=O)c1` (configuration not stated) stands “inactive”; under `Brc1ccc(-c2n(-c3ccccn3)c3ccccc3[n+]2-c2ccccn2)cc1`, 13 µM (active). `CCOC(=O)C(C)Oc1cccc2c(=O)n(CC(=O)N3CCc4ccccc43)ccc12` (configuration not stated): the Potency result is “inactive”. As to `CCCc1c(-c2ccccc2F)ncn1Cc1ccccc1OC`, the Potency was 1.16 µM (active).

Take `CC(C)Cn1c(N)c(C(=O)COC(=O)CN2C(=O)C3CC=CCC3C2=O)c(=O)n(C)c1=O` (configuration not stated): the Potency is 9.2 µM (active). The result for `CCOC(=O)c1cnc2sccn2c1=O` reads “inactive”; that for `O=C(c1ccc(Br)o1)N1CCN(CCOc2ccccc2)CC1`, “inactive”. On to `Cc1ccc(NS(=O)(=O)c2c(C)[nH]c(=O)[nH]c2=O)cc1C`, for which the Potency entry is “inactive”. Under `Cc1cc(C)cc(OCc2nnc(SCC(=O)Nc3ccccc3)o2)c1` stands “inactive”; under `Cc1ccn(-c2cccc(-n3ccc(C)n3)n2)n1`, “inactive”; under `NNc1cccc(C=Cc2ccccc2)cc1=O`, 1.64 µM (active). The result for `O=C(NCc1ccccc1Cl)C1CCCO1` (configuration not stated) reads “inactive”; that for `CCOc1ccc(NC(=O)CCS(=O)(=O)c2cccc3nsnc23)cc1`, “inactive”; that for `O=C(O)COc1ccc(/C=N/O)cc1Br`, “inactive”. On to `CN(C)C(=O)c1cccn(Cc2cccc(C(F)(F)F)c2)c1=O`, for which the Potency entry is “inactive”. The result for `COc1ccc(S(=O)(=O)N2CCCCC2)cc1Br` reads “inactive”. Under `CCC1=Nc2cc(C(=O)NCCCN3CCOCC3)ccc2Sc2ccc(Br)cc21` stands 3.66 µM (active); under `COc1cc(/C=C/C(=O)O)cc(S(=O)(=O)Nc2ccccc2SC)c1OC`, “inactive”; under `COc1cc(Cl)c(S(=O)(=O)n2cnc(C)c2)cc1Cl`, “inactive”. In the case of `NC(=O)C1CCN(C(=O)c2cc(S(=O)(=O)N3CCN(c4ccccc4)CC3)ccc2Cl)CC1`, the Potency is 6.51 µM (active). On to `COc1cc(C(=O)NC2CCN(C)CC2)ccc1Nc1ncc2c(n1)N(C1CCC(O)CC1)CCC(=O)N2C` (configuration not stated), for which the Potency is 16.4 µM (active). With `CC1CC(C)CN(S(=O)(=O)c2cccc(C(=O)N3C(=O)c4cccc(N)c4C3=O)c2)C1` (configuration not stated), the Potency entry was “inactive”. With `Cc1ccc(-n2c(SCC(=O)Nc3cccc(F)c3)nc3c(oc4ccccc43)c2=O)cc1C`, the Potency entry was “inactive”. Regarding `COc1cc(NS(=O)(=O)c2cccs2)cc(OC)c1`, the Potency result is “inactive”. The result for `CN(C)CC(O)COc1ccc(C(C)(C)c2ccc(OCC(O)CN(C)C)cc2)cc1` (configuration not stated) reads 17.8 µM (active); that for `CCCCNCCS(=O)(=O)NCc1ccccc1`, “inactive”; that for `CN(CCN1CCOCC1)Cc1nc(-c2ccc3c(c2)OCO3)no1`, “inactive”. The result for `O=C(O)Cc1ccc(NC(=O)c2cccs2)cc1` reads “inactive”; that for `CCC(=O)c1cn(CCOc2ccccc2OC)c2ccccc12`, 23.1 µM (active); that for `COc1ccc(-n2c(SCC(=O)OC(C)C)nnc2-c2ccccn2)cc1`, “inactive”. Under `CCOC(=O)C1C(=O)OC2(CCCC2)C1C(=O)OCC` (configuration not stated) stands “inactive”; under `CCC(=O)Nc1ccc(C(=O)CSc2nnc(CNc3ccc(Cl)cc3)o2)cc1OC`, 12.6 µM (active).

As for `C=CCc1cccc2cc(C(=O)N3CCN(C(=O)OCC)CC3)c(=O)oc12`, the Potency result is “inactive”.

Regarding `Cc1ccc(-c2ccnc3nc(Sc4ncc(C(F)(F)F)cc4Cl)nn23)cc1`, the Potency result is “inactive”. Under `COc1cc(OC)cc(C(=O)N[C@H](C(=O)Nc2nc3ccccc3[nH]2)C(C)C)c1` stands 2.59 µM (active); under `Cc1cnc(C(=O)OCC(=O)Nc2ccc(Cl)cc2Cl)cn1`, “inactive”.

As to `COc1ccc2c(c1)CCC/C2=N\OC(=O)c1ccccc1F`, the Potency entry was “inactive”. For `C=CCc1cccc2cc(C(=O)OCC)c(=O)oc12`, the Potency result is “inactive”.

In the case of `CCOC(=O)c1ccc(NC(=O)Cn2nnc(-c3ccc(C)cc3)n2)cc1`, the Potency entry is “inactive”. As for `CC(=O)Nc1ccc(NC(=O)CSc2nnnn2-c2ccccc2F)cc1`, the Potency entry was “inactive”. The result for `S=C(Cc1ccc(Cl)cc1)N1CCOCC1` reads “inactive”; that for `CCCCn1c(N)c(N(CCOC)C(=O)c2cccc(S(=O)(=O)N3CCCCC3)c2)c(=O)[nH]c1=O`, “inactive”; that for `CCc1ccnc(NS(=O)(=O)c2ccc3c(c2)OCCO3)c1`, “inactive”.

As to `Cc1c(/C=N/N2C(=O)C3C4C=CC(C4)C3C2=O)c2ccccc2n1C` (configuration not stated), the Potency result is “inactive”. Under `COCCN(CCOC)S(=O)(=O)c1ccc(/C(O)=C(\C#N)c2nc3ccccc3[nH]2)cc1` stands “inactive”; under `Cn1cc(CNC(=O)c2ccc(OC3CCN(Cc4ccccn4)CC3)cc2)cn1`, “inactive”. The result for `COc1ccc(C2C(C#N)=C(/N=C/N3CCOCC3)OC3=C2C(=O)CC(C)(C)C3)cc1OC` (configuration not stated) reads “inactive”; that for `Cc1ccc(NC(=O)c2cnc(SCC(=O)NCC3CCCO3)n(C)c2=O)cc1` (configuration not stated), 14.6 µM (active); that for `Cc1ccccc1OCCC(=O)OCC(=O)NCCc1ccc(S(N)(=O)=O)cc1`, “inactive”.

On to `CCOC(=O)C(Cc1ccccc1)NC(=O)CCc1c(C)nc2c(c(C)nn2-c2ccc(C)c(C)c2)c1C` (configuration not stated), for which the Potency result was “inactive”.

For `CC1(C)C=C2[C@H]3CC[C@@H]4[C@@]5(C)CCC(=O)C(C)(C)[C@@H]5CC[C@@]4(C)[C@]3(C)CC[C@@]2(C(=O)O)CC1`, the Potency was 8.2 µM (active). On to `O=C1c2cccnc2C(Nc2ccc(S(=O)(=O)N3CCCCCC3)cc2)N1Cc1ccccc1` (configuration not stated), for which the Potency result is “inactive”. As to `Nc1ccc(/C=C/c2ccnc3ccccc23)c([N+](=O)[O-])c1`, the Potency was 10 µM (active). The result for `COC(=O)C(C)Oc1ccc2c(c1)O/C(=C\c1cccc(Br)c1)C2=O` (configuration not stated) reads “inactive”; that for `O=S(=O)(NCC1CC1)c1ccc(F)c(Cl)c1`, “inactive”; that for `C/C(=N/NC(=O)c1ccn(C)n1)c1ccncc1`, “inactive”. Under `O=C(C1CCN(S(=O)(=O)c2cnc[nH]2)CC1)N1CCN(Cc2ccc3c(c2)OCO3)CC1` stands 20.6 µM (active).

On to `COc1ccc(N2CCN(S(=O)(=O)c3cc4c5c(c3)C(C)C(=O)N5CCC4)CC2)cc1` (configuration not stated), for which the Potency entry is “inactive”.

Take `CN(C)S(=O)(=O)c1ccc(N2CCCC2=O)c([N+](=O)[O-])c1`: the Potency result is “inactive”. For the molecule `CC(=O)Nc1ccc(S(=O)(=O)N2CCC(NC(=O)c3ccccc3)CC2)cc1`, the Potency entry was “inactive”. Take `COc1ccccc1CC1(C)C(=O)Nc2ccc(OC(F)(F)F)cc21` (configuration not stated): the Potency result was “inactive”. For `CCCSc1ncc(Cl)c(C(=O)Nc2c(C(=O)Nc3ccccc3)oc3ccccc23)n1`, the Potency result is “inactive”. Under `c1ccc2c(c1)OCCOCCOCCO2` stands “inactive”; under `Cc1ccc(CNC(=O)CCCNC(=O)c2ccc(Cl)cc2)n1C`, “inactive”. Under `Cc1ccc(S(=O)(=O)N(C)C)cc1NC(=O)/C=C/c1cccs1` stands “inactive”; under `O=C(O)c1ccc(Nc2nc(-c3ccccc3)c3cc(Br)ccc3n2)cc1`, “inactive”. Under `CCNC(=O)C1CCCN(C(=O)c2ccc(OC)cc2OC)CC1` (configuration not stated) stands “inactive”. With `CCOc1ccc(NC(=O)CN(C)C(=O)c2cccc(S(=O)(=O)N3CCCC3)c2)cc1OCC`, the Potency result was “inactive”. With `O=C(COC(=O)c1c2c(nc3ccccc13)/C(=C\c1cccs1)CCC2)Nc1ccccc1Cl`, the Potency was 13 µM (active).

Regarding `Cc1cc(-c2ccc(S(=O)(=O)N3CCc4ccccc4C3)s2)on1`, the Potency result was “inactive”. Take `CCN(CC)CCNC(=O)c1cc(S(C)(=O)=O)ccc1OC`: the Potency entry was “inactive”. The result for `CCOc1c(Br)cc(/C=C2\C(=O)N(CCC#N)N=C2C)cc1OC` reads 29.1 µM (active); that for `Cc1c(Cl)c([N+](=O)[O-])nn1CCCC(=O)NC(C)c1ccccc1` (configuration not stated), “inactive”; that for `CCOC(=O)c1ccc(NC(=O)Cn2cc(S(=O)(=O)Cc3ccccc3F)c3ccccc32)cc1`, “inactive”. The result for `CCC(=O)Nc1cccc(NC(=O)CSc2nnnn2C2CCCC2)c1` reads “inactive”; that for `CC(C)C(=O)Nc1ccc(C(=O)NNC(=O)c2cccs2)cc1`, “inactive”. Under `CC(Oc1ccc(Cl)cc1)C(=O)OCC(=O)Nc1ncc(Cl)cc1Cl` (configuration not stated) stands “inactive”; under `Cc1ccc(S(=O)(=O)NCc2cn3ccsc3n2)c(C)c1`, “inactive”. `CCOC(=O)C1(Cc2ccc(Cl)cc2)CCN(C(=O)C2=NNC(=O)CC2)CC1`: the Potency result is “inactive”. The result for `O=S1(=O)CCN2C(=N1)SC1=C2CCN(Cc2ccccc2)C1` reads “inactive”; that for `O=C(c1ccco1)N1CCN(C(=S)Nc2cc(F)cc(F)c2)CC1`, “inactive”.

Turning to `COc1cccc(NC(=O)N2CCN(C(=O)c3nsc4ccccc34)CC2)c1`, the Potency result is “inactive”.

On to `CCCC(C)NC(=O)C1CCN(C(=O)C2CC(=O)N(c3ccc(C)cc3)C2)CC1` (configuration not stated), for which the Potency entry is “inactive”. The result for `COc1cc2nc(N3CCCN(C)CC3)nc(NC3CC3)c2cc1OC` reads 10 µM (active); that for `CC(C)Oc1ccc(Cc2n[nH]c(=S)n2Cc2ccccc2)cc1Cl`, “inactive”; that for `CC(C)N(Cc1nc(-c2ccc3c(c2)OCO3)no1)CC1CCC(=O)N1` (configuration not stated), “inactive”.

With `CCC(=O)N1c2ccc(S(=O)(=O)CCC(=O)N3CCN(c4ccccc4)CC3)cc2CC1C` (configuration not stated), the Potency entry is “inactive”. For the molecule `CCOC(=O)c1ccc(NC(=O)C2CC(=O)Nc3nc4ccccc4n32)cc1` (configuration not stated), the Potency result was “inactive”. As for `COc1ccc(C2(CNC(=O)Cc3ccc(OC)c(OC)c3)CCCC2)cc1`, the Potency is 20.6 µM (active).

On to `Cc1cc(C)cc(NC(=O)N2CCCCCCC2)c1`, for which the Potency entry is “inactive”. The result for `CN(C)/C(=N\OC(=O)c1ccccc1)c1nonc1N` reads “inactive”.

On to `CNN/C(N=Cc1ccc([N+](=O)[O-])s1)=N\S(=O)(=O)c1cc(C)c(Cl)cc1SCc1ccccc1`, for which the Potency was 1.3 µM (active).

With `COc1cccc2c1OCC1COc3c(c(=O)n(C)c(=O)n3C)C21` (configuration not stated), the Potency result is “inactive”. Under `COc1cc(OC)c(NC(=O)c2nc(-c3ccncc3)no2)cc1Cl` stands “inactive”; under `CCCN(CCC)C(=O)C1CCCN(c2ncnc3c2nc2n3CCCCC2)C1` (configuration not stated), 20.6 µM (active). Regarding `CCOC(=O)CSc1nnc(CNC(=O)Cc2ccccc2)n1-c1ccccc1OC`, the Potency result was “inactive”. Under `COC(=O)[C@]1(Cc2ccccc2)N[C@H](CN(C)S(=O)(=O)c2ccc(OC(F)(F)F)cc2)[C@@H]2C(=O)N(C)C(=O)[C@@H]21` stands 23.1 µM (active); under `CCN1CCC2(CCN(Cc3cn[nH]c3-c3ccc(OC)c(F)c3)C2)C1` (configuration not stated), “inactive”. For the molecule `CCc1ccc(NC(=O)CN2C(=O)COc3ccc(S(=O)(=O)N4CCCC4)cc32)cc1`, the Potency result is “inactive”.

As to `NS(=O)(=O)c1ccc(N=Cc2ccc(Br)s2)cc1`, the Potency result was “inactive”. For the molecule `O=C(Cn1nnc(-c2ccccc2)n1)NCc1ccccc1`, the Potency result is “inactive”.
